This is an account of results in PubChem BioAssay.

Test [1] is described as follows: viability loss in pontine glioma line – cell-based, SU-DIPG-XVII, MIPE5.0, CellTiter-Glo, qHTS, dose response (AID 1347060; cut-off not given, nearly all actives have AC50 up to about 26 µM;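 note: cells exposed to compound for 48 hours before viability readout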). As to conditions: CellTiter-Glo ATP luminescence.
Test [2] can be described thus: viability loss in pontine glioma line – cell-based, SU-DIPG-XIII, MIPE4.0, CellTiter-Glo, qHTS, dose response (AID 1347061; cut-off not given, nearly all actives have AC50 up to about 37 µM;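 note: cells exposed to compound for 48 hours before readout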). As to conditions: CellTiter-Glo ATP luminescence.
Test [3] is described as follows: viability loss in pontine glioma line – cell-based, JHH-DIPG-1, MIPE4.0, CellTiter-Glo, qHTS, dose response (AID 1347062; cut-off not given, nearly all actives have AC50 up to about 27 µM;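 note: cells exposed to compound for two days before readout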). The note with it: JHH-DIPG-1 viability, CellTiter-Glo ATP luminescence. A general note: ATP-based viability assays read luminescence as a measure of living cells.
A short description of test [4]: viability loss in pontine glioma line – cell-based, SU-DIPG-IV, MIPE4.0, CellTiter-Glo, qHTS, dose response (AID 1347063; cut-off not given, nearly all actives have AC50 up to about 30 µM;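 note: compound exposure lasted 48 hours before the viability readout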). As to conditions: CellTiter-Glo ATP luminescence.
Test [5] can be described thus: viability loss in pontine glioma line – cell-based, SU-DIPG-XXV, MIPE5.0, CellTiter-Glo, qHTS, dose response (AID 1347065; cut-off not given, nearly all actives have AC50 up to about 26 µM;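 note: cells exposed to compound for 48 hours before ATP readout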). The note with it: CellTiter-Glo ATP luminescence.
A short description of test [6]: growth inhibition of DIPG cells – cell-based, MIPE4.0 library, CellTiter-Glo luminescence, qHTS (AID 1347066; cut-off not given, nearly all actives have AC50 up to about 30 µM;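 note: cells exposed to compound for 48 hours before readout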). As to conditions: SU-DIPG-VI viability, CellTiter-Glo ATP luminescence.
Test [7] can be described thus: viability loss with induced miR-34 in A549 – imaging, A549 dox-inducible miR-34, nuclei and caspase counts, primary screen (AID 1347080;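 active = compounds whose cell count with miR-34 switched on is under 0.7 times the count with it off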). The note with it: A549 miR-34 inducible, Hoechst nuclei count, 48 h.
The nature of test [8]: compounds altering HSF1 focus formation in cells – imaging, Selleck Cancer Library (AID 1347162; in the data active = plate-normalised HSF1 focus index below about 0.46). The note with it: human cells, HSF1 nuclear foci imaging, at 10 µM; SSMD: measured here: HSF1 foci SSMD mean; cell count: measured here: cell number; plate-normalised HSF1 focus index: stronger effect = lower value.
Test [9] can be described thus: MELAS cybrid and Rieske KO viability enhancers – cell-based, MELAS cybrids, Rieske KO mouse fibroblasts, CellTiter-Glo, primary screen (AID 1508586;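 active = mean z-score across replicates of 1.96 or higher in either the MELAS or the Rieske mutant cell line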;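 note: z relative to plate mean and SD of compound and empty wells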). The note with it: low glucose.
The nature of test [10]: drug combination growth inhibition, ovarian cancer – cell-based, oncology-focused library, rucaparib conditional, profiling panel (AID 1508598). The note with it: patient-derived ovarian cancer cells, CellTiter-Glo viability, 144 h, stronger effect = lower value.
Test [11] is described as follows: JHH-DIPG-1 glioma cell viability, MIPE5.0 library, CellTiter-Glo luminescence, qHTS (AID 1347067; cut-off not given, nearly all actives have AC50 up to about 26 µM;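 note: cells exposed to compound for 48 hours before readout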). As to conditions: JHH-DIPG-1 glioma viability, CellTiter-Glo ATP luminescence.
Test [12] in a line: growth inhibition of DIPG cells – cell-based, MIPE5.0 library, qHTS (AID 1347068; cut-off not given, nearly all actives have IC50 up to about 30 µM;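 note: cells exposed to compound for 48 hours before viability readout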). As to conditions: SU-DIPG-XXV viability.

Records with an inconclusive call do not appear. Active and inactive are the calls of the source.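 Rule for the calls, unless noted: active = normalized viability below 100% at a tested concentration; inactive = the rest.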

The term AC50 denotes the concentration at which the activity in the assay is half-maximal. The viability is a read-out of living cells in per cent, often relative to untreated cells. With `O=C(NCCCNc1nc(Nc2cccc(NC(=O)N3CCCC3)c2)ncc1I)c1cccs1`, the concentration at half-maximal activity (AC50) in [1] is 16.6 µM (active); in [2], 20.9 µM (active); in test [3] it was 23.5 µM (active); in test [4], 14.8 µM (active); in [5], 3.72 µM (active); in test [6], 20.9 µM (active). Moreover, the fold change is 0.948 (inactive) in [7] (stronger effect = lower value, cell number ratio, induced over uninduced) and 1.03 in test [7] (measured here: relative caspase fold change +Dox/-Dox). Also, the cell count in [7] (measured here: total cells with miR-34 induction, stronger effect = lower value) was 2780; in [7] (measured here: total cells without miR-34 induction), 2940; in test [8], 7460. Besides, the SSMD in test [8] is -3.5. Moreover, the plate-normalised HSF1 focus index in [8] is 0.877 (inactive). Further, the z-score was -0.385 (inactive) in test [9] (MELAS cybrid survival, CellTiter-Glo 48 h, stronger effect = higher value) and -0.479 in test [9] (Rieske KO mouse fibroblast survival, CellTiter-Glo 72 h). Further, the viability in test [10] (at 0.000305 µM, OCI-C5x cells, with rucaparib 10 µM, 100% = cells with rucaparib alone) is 115% (inactive); in [10] (at 0.000305 µM, OCI-C5x cells, without rucaparib) it was 106% (inactive); in test [10] (at 0.000305 µM, OCI-P5x cells, with rucaparib 20 µM, 100% = cells with rucaparib alone), 91.2% (active); in test [10] (at 0.000305 µM, OCI-P5x cells, without rucaparib), 89.1% (active); in [10] (at 0.00122 µM, OCI-C5x cells, with rucaparib 10 µM, 100% = cells with rucaparib alone), 116% (inactive); in test [10] (at 0.00122 µM, OCI-C5x cells, without rucaparib), 102% (inactive). For the same molecule, the viability in test [10] (at 0.00122 µM, OCI-P5x cells, with rucaparib 20 µM, 100% = cells with rucaparib alone) is 97.1% (active); in test [10] (at 0.00122 µM, OCI-P5x cells, without rucaparib), 94.8% (active); in test [10] (at 0.00488 µM, OCI-C5x cells, with rucaparib 10 µM, 100% = cells with rucaparib alone), 110% (inactive); in test [10] (at 0.00488 µM, OCI-C5x cells, without rucaparib), 97.8% (active); in [10] (at 0.00488 µM, OCI-P5x cells, with rucaparib 20 µM, 100% = cells with rucaparib alone), 97.7% (active); in test [10] (at 0.00488 µM, OCI-P5x cells, without rucaparib) it was 103% (inactive). For the same molecule, the viability in test [10] (at 0.0195 µM, OCI-C5x cells, with rucaparib 10 µM, 100% = cells with rucaparib alone) is 112% (inactive); in test [10] (at 0.0195 µM, OCI-C5x cells, without rucaparib), 102% (inactive); in [10] (at 0.0195 µM, OCI-P5x cells, with rucaparib 20 µM, 100% = cells with rucaparib alone), 104% (inactive); in test [10] (at 0.0195 µM, OCI-P5x cells, without rucaparib), 101% (inactive); in test [10] (at 0.0781 µM, OCI-C5x cells, with rucaparib 10 µM, 100% = cells with rucaparib alone), 123% (inactive); in test [10] (at 0.0781 µM, OCI-C5x cells, without rucaparib), 112% (inactive). Besides, the viability in test [10] (at 0.0781 µM, OCI-P5x cells, with rucaparib 20 µM, 100% = cells with rucaparib alone) was 99.5% (active); in test [10] (at 0.0781 µM, OCI-P5x cells, without rucaparib) it was 106% (inactive); in [10] (at 0.313 µM, OCI-C5x cells, with rucaparib 10 µM, 100% = cells with rucaparib alone), 137% (inactive); in test [10] (at 0.313 µM, OCI-C5x cells, without rucaparib) it was 120% (inactive); in [10] (at 0.313 µM, OCI-P5x cells, with rucaparib 20 µM, 100% = cells with rucaparib alone) it was 98.3% (active); in test [10] (at 0.313 µM, OCI-P5x cells, without rucaparib), 99.8% (active). The viability was 122% (inactive) in [10] (at 1.25 µM, OCI-C5x cells, with rucaparib 10 µM, 100% = cells with rucaparib alone); 120% (inactive) in test [10] (at 1.25 µM, OCI-C5x cells, without rucaparib); 85.2% (active) in test [10] (at 1.25 µM, OCI-P5x cells, with rucaparib 20 µM, 100% = cells with rucaparib alone); 99.1% (active) in test [10] (at 1.25 µM, OCI-P5x cells, without rucaparib); 76.6% (active) in [10] (at 5 µM, OCI-C5x cells, with rucaparib 10 µM, 100% = cells with rucaparib alone); 127% (inactive) in test [10] (at 5 µM, OCI-C5x cells, without rucaparib). The viability is 68.2% (active) in test [10] (at 5 µM, OCI-P5x cells, with rucaparib 20 µM, 100% = cells with rucaparib alone) and 91.4% (active) in [10] (at 5 µM, OCI-P5x cells, without rucaparib).

With `CNC1CCC(N(Cc2cccc(-c3ccncc3)c2)C(=O)c2sc3c(F)ccc(F)c3c2Cl)CC1` (configuration not stated), the half-maximal activity concentration (AC50) in test [1] was 23.5 µM (active); in [2], 14.8 µM (active); in test [3] it was 26.4 µM (active); in [4], 23.5 µM (active); in [5], 18.6 µM (active); in [6], 23.5 µM (active). Further, in test [11], the AC50 was 26.3 µM (active).

As a reminder, the IC50 is the midpoint of a concentration-inhibition curve. As for `CC(C)C[C@H](NC(=O)[C@@H](NC(=O)c1cccc(-c2ccccc2)n1)[C@@H](C)O)B(O)O`, the AC50 in [1] was 0.0456 µM (active); in [2] it was 16.6 µM (active); in test [3], 0.0526 µM (active); in [4], 0.0235 µM (active); in test [5], 0.0204 µM (active); in [6], 0.0662 µM (active). Further, the AC50 in test [11] is 0.0811 µM (active). Also, the IC50 in test [12] is 0.0257 µM (active).
